Assay outcomes as filed in PubChem.
Many of the other results were omitted from the sample, so hits are more common in it than they were.
TDP1 cell noCPT: qHTS for Inhibitors of human tyrosyl-DNA phosphodiesterase 1 (TDP1): qHTS in cells in absence of CPT. DT40 Tdp1-/- hTDP1 cells, no CPT, ATP luminescence, 48 h. Potency, µM (highest dose often 46.2 µM), without a hit: at the highest dose activity change, negative = growth inhibition, usual class: inhibitors. 15% of 420,000 active. AID 686978, 2013; further: potency means the concentration at half of the fitted maximal effect; nearly all actives have a fitted effect of over 55% in size
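A cellular qHTS used chicken DT40 cells lacking endogenous Tdp1 but carrying stably transfected human TDP1. Compounds were applied without camptothecin, and cell growth kinetics were judged by ATP-dependent luminescence after ≥48 hr.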
HT1080-NT tox: kills 2HG-producing HT-1080-NT fibrosarcoma cells; HT-1080-NT fibrosarcoma viability, CellTiter-Glo ATP luminescence, 48 h; Potency, µM (highest dose often 46.1 µM), without a hit: at the highest dose activity, negative = less viability, hits mostly cytotoxic; 1.6% of 360,000 active; AID 686970;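 further: NT is the 2HG producing partner of a matched IDH1 knockdown line; potency means the concentration at half of the fitted maximal effect; 0% = DMSO-treated cells and -100% = media-only wells without cells; nearly all actives have a fitted effect of over 55% in size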
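HT-1080-NT fibrosarcoma cells (2HG-overproducing), 750 cells/well in RPMI with 5% FBS, dosed after 2 h and incubated 48 h at 37C. CellTiter-Glo luminescence normalized to DMSO and no-cell wells; concentration-response curves fitted and classed.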
HT1080 IDH1KD tx: kills HT-1080 cells with IDH1 knockdown; AID 686971; HT-1080 IDH1 knockdown viability, ATP luminescence, 48 h; Potency, µM (titrated, usually from 46.1 µM), for inactives: at the highest dose activity, negative = toxicity, most hits filed as cytotoxic; 2% of 360,000 active;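 further: potency means the concentration at half of the fitted maximal effect; 0% = DMSO wells and -100% = cell-free medium wells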
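Assay cells: HT-1080 with IDH1 knockdown, 750 per well, RPMI/5% FBS. Exposure: 48 h at 37 °C following 2 h pre-incubation. Read: CellTiter-Glo luminescence; fitted concentration-response, curve class assigned.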
ALOX12 inh: ALOX12 (human) lipoxygenase inhibition; purified 12hLO, xylenol orange hydroperoxide absorbance; Potency, µM (doses to about 108 µM), without a hit: top-dose activity change, negative = inhibition, usual class: inhibitors; 1.1% of 580,000 active; AID 1671190; further: potency means the concentration at half of the fitted maximal effect
Target sequence (P18054 whole entry, looked up): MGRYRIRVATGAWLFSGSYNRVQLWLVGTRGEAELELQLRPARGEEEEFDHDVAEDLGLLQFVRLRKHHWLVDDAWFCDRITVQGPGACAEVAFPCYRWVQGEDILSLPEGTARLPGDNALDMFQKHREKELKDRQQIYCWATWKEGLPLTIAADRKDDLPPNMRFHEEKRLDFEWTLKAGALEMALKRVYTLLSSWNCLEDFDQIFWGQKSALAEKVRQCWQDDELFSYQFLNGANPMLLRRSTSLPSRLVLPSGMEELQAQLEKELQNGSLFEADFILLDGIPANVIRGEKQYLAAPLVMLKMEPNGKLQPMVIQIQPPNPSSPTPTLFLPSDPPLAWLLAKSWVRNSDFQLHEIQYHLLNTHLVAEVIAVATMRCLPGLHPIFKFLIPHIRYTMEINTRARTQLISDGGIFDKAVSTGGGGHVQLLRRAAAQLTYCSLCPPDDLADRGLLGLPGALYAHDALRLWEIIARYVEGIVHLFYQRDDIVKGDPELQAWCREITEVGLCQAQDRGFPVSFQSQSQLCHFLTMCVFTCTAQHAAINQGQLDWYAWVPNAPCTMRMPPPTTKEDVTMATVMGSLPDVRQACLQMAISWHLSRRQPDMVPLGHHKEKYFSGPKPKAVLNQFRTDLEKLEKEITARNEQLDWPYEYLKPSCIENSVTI
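Purified human 12hLO at 150 nM in 25 mM Hepes, 0.01% Triton X-100, pH 7.0, preincubated 15 min at room temperature with compound. Reaction started with 40 uM arachidonic acid, 30 min at room temperature. Hydroperoxide measured by Fe-xylenol orange, 573/405 nm absorbance ratio.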
DT40 TDP1 CPT: DT40-hTDP1 cell growth loss with CPT. chicken DT40 Tdp1-/-;hTDP1 cells + 20 nM CPT, ATP luminescence, 48 h. Potency, µM (series often up to 46.2 µM), for the others: at the top dose activity change, negative = growth inhibition, hits mostly inhibitors. 12% of 420,000 active; further: potency means the concentration at half of the fitted maximal effect; nearly all actives have a fitted effect of over 55% in size
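Chicken DT40 Tdp1-/- cells complemented with human TDP1, 400 cells/well, exposed to compounds plus 20 nM camptothecin for at least 48 h at 37 C; viability read as ATP content by CellTiter-Glo luminescence.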
IL1B secr inh: blocks inflammasome-driven IL-1 beta release | THP-1 LPS/ATP IL-1B secretion, AlphaLISA, 16 h; hits give low values | activity change, % at 57.5 µM | 4.7% of 360,000 active; in the data active means activity change below about -50%; inconclusive means mostly about -30% to -49%
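Secreted IL-1B measured by AlphaLISA bead assay after 16 h compound exposure of THP-1 cells; compounds (final up to 57.5 uM) added 1 h before LPS (250 ng/mL) and ATP (1.25 mM) stimulation; lower signal means less secretion.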
* hit, by the source's call; u = inconclusive; x = not tested or not shown; [ ] = dose if it differs, or a comment. Unless noted, the call rests on the fitted dose curve; in most records, active means well fitted curve in the direction sought with a large enough effect; inconclusive means small, poorly fitted or top-dose-only effect, or another doubt; inactive means no such curve, though single readings can be large; an effect the other way counts as inactive or inconclusive. Unless noted, on the % scale 0 is the no-effect control and ±100 the full control effect.

SMILES | TDP1 cell noCPT | HT1080-NT tox | HT1080 IDH1KD tx | ALOX12 inh | DT40 TDP1 CPT | IL1B secr inh
CS(=O)(=O)c1ccc(C(=O)NCCN2C(=O)S/C(=C\c3cccnc3)C2=O)cc1[N+](=O)[O-] | 4.6µM* | u | u | 0% | 3.7µM* | -98*
O=C(COc1ccc(Br)cc1)NCCCNC(=O)c1cccnc1 | u | u | 10µM* | 0% | u | -12
CC(C)c1ccc(C(N)=O)cc1 | x | x | x | -3% | x | x
COCCN(C(=O)c1cccc(N2C(=O)CCC2=O)c1)c1nc(-c2ccc([N+](=O)[O-])cc2)cs1 | 21µM* | -15% | -23% | -3% | u | -11
Cc1nn(C)cc1C(C)NC(=O)c1cc(COc2cccc3cnccc23)on1 (stereo unspecified) | u | -10% | u | 2% | 10µM* | -13
O=C(OCc1c(-c2ccccc2)ncc2ccccc12)c1ccc(F)cc1 | 16µM* | 2% | 7% | -17% | u | 8
COc1ccccc1CNC(=O)c1ccc2c(c1)N(Cc1ccc(C)cc1)CCS2 | u | x | x | -11% | 16µM* | x
Cc1[nH]c2ccccc2c1C(=O)C(C)Sc1nnc(CCC(N)=O)n1C1CC1 (stereo unspecified) | x | x | x | -29% | x | x
COc1ccc(NC(=O)C2(Cc3ccccc3)CCCCC(=O)N2)cc1F (stereo unspecified) | x | x | x | -2% | x | x
COc1ccc(C(=O)N2CCCC(c3nc(-c4cc(OC)c(OC)c(OC)c4)no3)C2)cc1 (stereo unspecified) | u | -23% | 0% | 16% | 21µM* | 0
Cc1cc(N2C(=O)C(O)=C(C(=O)c3cc4ccccc4o3)C2c2cccc(Cl)c2)no1 (stereo unspecified) | u | -15% | -28% | u | u | -10
CCOC(=O)c1ccc(NC(=S)N2CCSC2c2c(F)cc(F)cc2F)cc1 (stereo unspecified) | 26µM* | -3% | -7% | -1% | 23µM* | -18
COc1ccc2[nH]c3c(c2c1)CCNC3c1ccc([N+](=O)[O-])o1 (stereo unspecified) | 6.5µM* | -1% | -2% | 53% | 9.2µM* | -15
CCCC(=O)Nc1nc(-c2ccc3c(c2)CCN3S(C)(=O)=O)cs1 | 23µM* | 1% | 1% | -40% | u | u
CN(C)C[C@@H]1CN(C)C[C@H]1NC(=O)c1nn(C)c2ccccc12 | x | x | x | 50% | x | x
CCN(CC)C(=O)c1cccc(-c2csc(C(C)(O)c3ccc(F)c(F)c3)n2)c1 (stereo unspecified) | 21µM* | u | u | x | u | -8
O=c1[nH]c(/C=C2\C=Nc3ccccc32)c(O)n1Cc1ccccc1F | u | -22% | u | u | u | -97*
COc1cc(C2C(=O)N(C3CCCCCC3)CC(=O)N2CCc2ccccc2)ccc1OC(C)C (stereo unspecified) | 13µM* | x | x | -18% | 16µM* | x
O=Cc1cccn1-c1ccccc1Cl | x | x | x | -35% | x | x
CCOC(=O)c1ccc(N2C(=O)c3[nH]nc(-c4ccc(C)cc4)c3C2c2ccc(O)cc2)cc1 (stereo unspecified) | u | x | x | -25% | u | x
Cc1ccc(NC(=O)CC2(C(=O)O)CCCCC2)c(C)c1 | x | x | x | -73% | x | x
CCCn1nc(C(=O)Nc2cccc(S(=O)(=O)N3CCOCC3)c2)c2ccccc2c1=O | 26µM* | -26% | -21% | -5% | u | u
CCc1ccc(-n2c(=O)c3cccnc3n2CC(=O)N(CC)c2cccc(C)c2)cc1 | 13µM* | x | x | -10% | 23µM* | x
O/N=C(\c1ccccn1)C1CC1c1ccccc1 (stereo unspecified) | u | 1% | -22% | u | u | 27
Cc1noc2c(N3CC[S+](=O)([O-])CC3)cc(-c3cccs3)nc12 | x | x | x | 9%[176 µM] | x | x
SMILES | TDP1 cell noCPT | HT1080-NT tox | HT1080 IDH1KD tx | ALOX12 inh | DT40 TDP1 CPT | IL1B secr inh
COc1ccc(-c2coc(CCC(=O)N3CCN(c4cc(C)ccc4C)CC3)n2)cc1 | u | 5% | 7% | 20µM* | u | 40
CSc1ccc(/C=C2\SC(=Nc3ccccc3)N(c3ccccc3)C2=O)cc1 | x | x | x | 29% | x | x
CCc1ccccc1NC(=O)c1cc2c(s1)CN(C(C)C)C2 | x | x | x | 325% | x | x
COc1ccccc1NC(=O)CCc1c(C)nc2c(-c3ccc(F)cc3)c(C)nn2c1C | u | -19% | 3% | -9% | 15µM* | -2
Cc1ccc(OCCn2cc(C(=O)c3ccco3)c3ccccc32)cc1C | 18µM* | x | x | -18% | 15µM* | x
O=C(NCc1ccccc1Br)c1cccc2c1C(=O)c1ccc(-c3ccc(OC(F)(F)F)cc3)cc1S2(=O)=O | 7.3µM* | -2% | -3% | x | 8.2µM* | 6
O=C(Nc1ccncc1)c1ccc(C(=O)Nc2ccncc2)cc1 | -28% | 10% | 3% | 14% | -28% | 9
O=C1C2CCCCN2C(=O)N1CCCN1CCN(c2cccc(C(F)(F)F)c2)CC1 (stereo unspecified) | -25% | 4% | 3% | u | -26% | 32
Cc1ccc(C)c(NC(=O)c2ccc3c(=O)n4c(nc3c2)CCC4)c1 | u | 8% | 3% | -1% | -6% | -1
Cc1nc2cnc(N3CCN(C)CC3)nc2n(Cc2ccc(F)cc2)c1=O | -23% | x | x | u | -3% | x
CCCN1CCC(N2CCN(c3ccc([N+](=O)[O-])cc3)CC2)CC1 | 21µM* | -9% | -10% | 0.89µM* | u | -1
CCOC(=O)C1=CCN(S(=O)(=O)c2ccccc2C)C1c1ccc(Cl)cc1 (stereo unspecified) | 15µM* | u | u | -21% | u | 8
CC1=NN(C(=O)c2ccco2)C(O)(c2ccccc2)C1 (stereo unspecified) | 0.92µM* | -20% | -14% | 0% | 1µM* | 5
Cc1cnc(CCNC(=O)c2cnccn2)n1CC1CC1 | x | x | x | 86% | x | x
O=C(C1CC(=O)N(c2ccc3c(c2)OCCO3)C1)N1CCN(c2ccccc2O)CC1 (stereo unspecified) | u | -4% | -1% | 463% | 21µM* | -9
Cc1ccc(C(=O)NNC(=O)CSc2nnc3c(n2)[nH]c2ccc(C)cc23)cc1 | 18µM* | -1% | 18% | x | u | 31
